Results as given in PubChem BioAssay.

target: NADPH oxidase 2 (Homo sapiens) (UniProt P04839); test: compounds shifting NOX2 Amplex Red fluorescence – cell-based, HEK293-NOX2, PMA-stimulated, NOX inhibitor project, primary screen (AID 1159); settings: 45 min, higher = more signal, called active from +8 up or from −8 down; also: test concentration not given here
Sequence (P04839 whole entry, looked up): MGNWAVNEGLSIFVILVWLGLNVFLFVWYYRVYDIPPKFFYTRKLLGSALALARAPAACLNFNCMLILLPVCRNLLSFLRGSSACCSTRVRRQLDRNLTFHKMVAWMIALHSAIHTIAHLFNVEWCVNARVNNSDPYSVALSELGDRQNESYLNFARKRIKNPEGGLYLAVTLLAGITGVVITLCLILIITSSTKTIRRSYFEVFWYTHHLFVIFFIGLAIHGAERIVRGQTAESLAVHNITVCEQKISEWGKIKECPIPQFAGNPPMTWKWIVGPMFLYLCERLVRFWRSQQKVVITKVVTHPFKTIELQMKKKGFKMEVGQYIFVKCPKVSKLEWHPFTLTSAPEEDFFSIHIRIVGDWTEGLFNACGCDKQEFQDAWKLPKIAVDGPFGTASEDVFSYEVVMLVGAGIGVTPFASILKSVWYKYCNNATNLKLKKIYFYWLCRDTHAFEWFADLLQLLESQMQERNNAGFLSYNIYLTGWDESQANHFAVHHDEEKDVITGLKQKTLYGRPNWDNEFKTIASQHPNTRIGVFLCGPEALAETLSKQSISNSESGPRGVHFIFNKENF

z-score, inactive:
CO[C@H]1COC(=O)[C@H](CCSC)NC(=O)CC=C[C@@H](C)[C@H](OC)COC(=O)[C@@H](OCc2ccccc2)C=C[C@@H]1C 0.167
COC(=O)[C@H](C)NC(=O)CCC1CC(OC(=O)NCCc2ccc(F)cc2)CC2(CCCC(COC(=O)NCCc3ccccc3OC)O2)O1 (stereo not given in full) 0.577
CC(C)CN1CCc2nc(-c3ccccc3)c3c(c2C1)CO[C@@H](C)C3 2.18
CC(C)[C@@H](OCc1ccccc1)[C@H](C)CON=C1[C@H]2CCn3c(=O)n(-c4ccccc4)c(=O)n3[C@H]2[C@H](O)[C@@H]2O[C@H]12 -0.662
CON=C(C)CCN1CCc2nc(-c3ccccc3)c(-c3ccccc3)cc2C1 -6.35
COc1ccc(OC[C@H]2CN3[C@@H](CC[C@@H](C)[C@@H]3c3ccc(Br)cc3)C(=O)O2)cc1 -0.783
O=C(NN=C1C[C@@H](O)[C@@H](O)[C@@H]2[C@@H]3C(=O)N(c4ccc(F)cc4F)C(=O)[C@@H]3CC[C@H]12)OCc1ccccc1 0.317
COC(=O)[C@H](C)NC(=O)CCC1CC(OC(=O)NCc2cccc3ccccc23)CC2(CCCC(COC(=O)NCc3ccccc3)O2)O1 (stereo not given in full) 1.42
O=C1C2=CC[C@H]3C(=O)N(C4CCCCC4)C(=O)[C@H]3[C@H]2[C@H](O)[C@@H]2O[C@H]12 0.951
C#CCCCON=C1C[C@@H](O)[C@@H](O)[C@@H]2[C@@H]3C(=O)N(C[C@@H]4CCCO4)C(=O)[C@@H]3CC[C@H]12 -0.635
